From PubChem BioAssay
Most compounds without a hit are left out; they make up all but 8.7% or so of the library.
12-LOX inh: Primary qHTS assay for inhibitors of human arachidonate 12S-lipoxygenase (ALOX12): Round 2; Polyunsaturated fatty acid lipoxygenase ALOX12 (Homo sapiens), P18054; purified 12hLO, xylenol orange hydroperoxide absorbance; Potency, µM (doses to about 108 µM), for inactives: top-dose activity change, negative = inhibition, usual class: inhibitors; 580,000 compounds, 1.1% hits; AID 1671190, 2021; note: % is set by controls: 0 for no effect and ±100 for the full control effect
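Purified human 12hLO (150 nM final) in 25 mM Hepes, 0.01% Triton X-100, pH 7.0 was preincubated 15 min at room temperature with compound. Then 40 uM arachidonic acid was added, 30 min. Hydroperoxide was read by Fe-XO absorbance ratio 573/405 nm.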
HP1b chromo inh: HTS for Inhibitors of HP1-beta Chromodomain Interactions with Methylated Histone Tails; Chromobox protein homolog 1 (Homo sapiens), P83916; AlphaScreen HP1-beta / biotin-H3K9me3 peptide binding; Potency, µM (highest dose often 114 µM), without a hit: top-dose activity change, negative = inhibition, actives largely listed as inhibitors; 390,000 compounds, 0.56% hits; AID 540317, 2011; note: nearly all actives have a fitted effect of over 70% in size
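AlphaScreen: HP1-beta (50 nM) preformed 30 min with biotin-H3(1-18)K9me3 peptide (50 nM) in PBS pH 7.4, 0.01% Tween-20. Compound added for 30 min at RT, then streptavidin donor/nickel chelate acceptor beads (10 ug/mL) for 30 min.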
G9a inh: qHTS Assay for Inhibitors of Histone Lysine Methyltransferase G9a. Histone-lysine N-methyltransferase EHMT2 (Homo sapiens), Q96KQ7. G9a H3K9 monomethylation, AlphaScreen, 2 h. Potency, µM (top dose mostly 102 µM), for the others: at the top dose activity, negative = inhibition, hits mostly inhibitors. 350,000 compounds, 8.8% hits; note: % is set by controls: 0 for no effect and ±100 for the full control effect; nearly all actives have a fitted effect of over 75% in size
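Enzyme 20 nM + cpd, 15 min RT; add b-H3K9 pep 500 nM / SAM 20 uM; 2 h RT; anti-H3K9me1 Ab 0.5 ug/mL + SA donor / anti-rabbit acceptor beads 20 ug/mL each, 10 min; AlphaScreen read.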
JMJD2A Tudor: qHTS Assay for Inhibitors of JMJD2A-Tudor Domain | 390,000 compounds, 4.4% hits | AlphaScreen JMJD2A-Tudor / H3K4me3 peptide binding | Potency, µM (highest dose often 114 µM), inactives show top-dose activity change, negative = inhibition, actives largely listed as inhibitors | Lysine-specific demethylase 4A (Homo sapiens), O75164 | AID 504339, 2011; note: % is set by controls: 0 for no effect and ±100 for the full control effect; nearly all actives have a fitted effect of over 50% in size
Sfp inh: qHTS Assay for Inhibitors of Bacillus subtilis Sfp phosphopantetheinyl transferase (PPTase); Biochemical Sfp PPTase activity, qHTS; Potency, µM, for inactives: largest response in the series, negative = inhibition, most hits filed as inhibitors; 4'-phosphopantetheinyl transferase ffp (Bacillus subtilis), Q9F4F7; 310,000 compounds, 3.5% hits;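 note: the enzyme is Sfp with the accession as filed and its product quenches rhodamine fluorescence; 0% = enzyme reaction without inhibitor and -100% = no enzyme wells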
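Fluorescence-quenching assay: 15 nM Sfp-PPTase preincubated 15 min at room temperature with compound, then 5 uM rhodamine-CoA and 12.5 uM BHQ-2-labelled YbbR peptide added. Fluorescence (ex 525/em 598 nm) read at start and after 30 min; difference gives rate.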
BAZ2B block: qHTS Assay for Inhibitors of BAZ2B | Bromodomain adjacent to zinc finger domain protein 2B (Homo sapiens), Q9UIF8 | AlphaScreen BAZ2B-H3K14Ac peptide displacement | Potency, µM (titrated, usually from 114 µM), for inactives: at the highest dose activity change, negative = inhibition, hits mostly inhibitors | 360,000 compounds, 4.4% hits | AID 504333, 2011; note: % is set by controls: 0 for no effect and ±100 for the full control effect; nearly all actives have a fitted effect of over 60% in size
Target sequence (Q9UIF8 whole entry, looked up, the tested form may be a part): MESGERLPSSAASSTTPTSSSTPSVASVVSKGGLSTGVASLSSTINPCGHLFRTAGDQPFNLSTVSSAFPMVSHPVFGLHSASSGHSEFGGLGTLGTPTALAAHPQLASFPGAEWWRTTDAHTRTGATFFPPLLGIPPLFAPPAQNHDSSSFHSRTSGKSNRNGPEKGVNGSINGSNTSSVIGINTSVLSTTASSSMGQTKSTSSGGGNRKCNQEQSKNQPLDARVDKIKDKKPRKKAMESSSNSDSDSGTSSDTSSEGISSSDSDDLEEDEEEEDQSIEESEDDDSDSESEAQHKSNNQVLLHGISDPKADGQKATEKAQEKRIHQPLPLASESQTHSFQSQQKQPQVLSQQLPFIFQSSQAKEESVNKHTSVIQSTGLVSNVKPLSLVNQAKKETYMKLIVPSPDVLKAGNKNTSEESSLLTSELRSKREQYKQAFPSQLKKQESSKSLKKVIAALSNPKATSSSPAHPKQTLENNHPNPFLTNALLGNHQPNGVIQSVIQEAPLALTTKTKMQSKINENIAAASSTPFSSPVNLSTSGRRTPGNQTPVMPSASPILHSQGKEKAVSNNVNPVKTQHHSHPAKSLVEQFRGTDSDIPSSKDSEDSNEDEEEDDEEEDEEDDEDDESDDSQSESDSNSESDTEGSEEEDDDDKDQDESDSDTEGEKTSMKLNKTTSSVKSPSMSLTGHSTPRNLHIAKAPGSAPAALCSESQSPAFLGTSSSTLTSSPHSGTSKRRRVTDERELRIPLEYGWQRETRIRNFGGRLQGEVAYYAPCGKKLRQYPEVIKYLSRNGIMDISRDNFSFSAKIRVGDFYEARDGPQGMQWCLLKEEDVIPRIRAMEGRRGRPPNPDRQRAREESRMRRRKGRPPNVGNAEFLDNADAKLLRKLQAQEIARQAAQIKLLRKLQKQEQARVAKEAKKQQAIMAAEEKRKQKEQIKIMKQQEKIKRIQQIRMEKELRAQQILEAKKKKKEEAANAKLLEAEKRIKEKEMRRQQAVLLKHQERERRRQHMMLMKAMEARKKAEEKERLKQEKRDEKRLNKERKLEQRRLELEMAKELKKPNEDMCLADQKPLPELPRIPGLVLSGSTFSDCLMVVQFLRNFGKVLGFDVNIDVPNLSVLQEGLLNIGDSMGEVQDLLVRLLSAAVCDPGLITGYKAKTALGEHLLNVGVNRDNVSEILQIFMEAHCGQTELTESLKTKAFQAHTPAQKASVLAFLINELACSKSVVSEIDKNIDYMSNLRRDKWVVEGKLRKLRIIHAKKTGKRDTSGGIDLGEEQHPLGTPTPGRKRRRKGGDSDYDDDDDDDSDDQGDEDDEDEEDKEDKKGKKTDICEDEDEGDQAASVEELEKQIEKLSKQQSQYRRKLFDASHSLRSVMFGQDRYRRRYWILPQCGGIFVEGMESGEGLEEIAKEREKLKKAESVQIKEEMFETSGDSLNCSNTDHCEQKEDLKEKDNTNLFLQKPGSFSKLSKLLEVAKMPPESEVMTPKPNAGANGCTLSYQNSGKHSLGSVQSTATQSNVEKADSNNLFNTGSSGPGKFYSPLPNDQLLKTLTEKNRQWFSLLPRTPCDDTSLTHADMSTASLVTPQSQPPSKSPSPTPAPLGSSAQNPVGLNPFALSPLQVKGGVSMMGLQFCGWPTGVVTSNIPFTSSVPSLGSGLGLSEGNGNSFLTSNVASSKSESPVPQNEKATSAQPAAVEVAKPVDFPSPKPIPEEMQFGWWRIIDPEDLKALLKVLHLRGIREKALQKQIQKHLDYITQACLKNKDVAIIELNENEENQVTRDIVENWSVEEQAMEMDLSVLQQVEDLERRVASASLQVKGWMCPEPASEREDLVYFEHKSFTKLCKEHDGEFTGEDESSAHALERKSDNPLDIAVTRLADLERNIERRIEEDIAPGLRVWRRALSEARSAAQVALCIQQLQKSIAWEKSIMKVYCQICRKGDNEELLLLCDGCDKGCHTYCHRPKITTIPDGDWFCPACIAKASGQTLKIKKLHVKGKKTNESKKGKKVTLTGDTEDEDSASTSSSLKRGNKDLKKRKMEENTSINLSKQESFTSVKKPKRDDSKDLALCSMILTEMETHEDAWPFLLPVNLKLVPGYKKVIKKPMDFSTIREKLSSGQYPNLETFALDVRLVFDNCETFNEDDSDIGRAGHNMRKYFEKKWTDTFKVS
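AlphaScreen luminescence quantifies BAZ2B engagement of H3K14Ac peptide; the protein and biotinylated peptide are both at 50 nM final, buffer PBS pH 7.4 with 0.01% Tween-20, all steps at room temperature.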
An asterisk follows results filed as active; [ ] = remark or other dose. Calls come from the whole dose curve; as a rule, active = well fitted curve in the direction sought with a large enough effect; inconclusive = small, poorly fitted or top-dose-only effect, or another doubt; inactive = no such curve, though single readings can be large; an effect the other way counts as inactive or inconclusive. Potency is the fitted concentration of half-maximal effect.

For O=C(CSc1n[nH]c(-c2ccc(Br)cc2)n1)c1cc(F)ccc1F the results were 12-LOX inh 32µM*.
For CCC1CCCCN1C(=O)CNCC1CCCO1 (stereo not drawn) the results were 12-LOX inh inconclusive, HP1b chromo inh -24%, G9a inh 18µM*, JMJD2A Tudor -7%[11.4 µM], Sfp inh 1% and BAZ2B block -39%.
Screening Cc1cc(SCC(=O)N(CC(C)C)c2c(N)n(CC(C)C)c(=O)[nH]c2=O)nc2ccccc12 returned 12-LOX inh inconclusive, HP1b chromo inh 11%, G9a inh 6.3µM*, JMJD2A Tudor -6% and BAZ2B block 3%.
For O=C1ON=C(c2ccccc2)/C1=C/c1ccco1 the results were 12-LOX inh 7.9µM*, HP1b chromo inh 12%, G9a inh 32µM*, JMJD2A Tudor -36%, Sfp inh 50µM* and BAZ2B block 40µM*.
CCOC(=O)c1ccc(NC(=S)NC(=O)C2CCCC2)cc1 was read as 12-LOX inh 40µM*, HP1b chromo inh 42%, G9a inh -7%, JMJD2A Tudor -3%, Sfp inh -18% and BAZ2B block -15%.
For O=C(CCc1ncc(-c2ccccc2)o1)Nc1ccccc1O the results were 12-LOX inh 5%.
`Cc1ccc(C)c(CN2CCCNC2=O)c1` gave 12-LOX inh 0%, HP1b chromo inh 21%, G9a inh 45µM*, JMJD2A Tudor -15%, Sfp inh 50µM* and BAZ2B block inconclusive.
`CCOc1cc(/C=N/Nc2cccc(C(=O)O)c2)ccc1OCC(=O)N1CCCCC1` gave 12-LOX inh -19%, HP1b chromo inh -11%, G9a inh 32µM*, JMJD2A Tudor -20%, Sfp inh 5% and BAZ2B block inconclusive.
`O=C(O)CNC(=O)c1ccc(NS(=O)(=O)c2cc(Cl)ccc2Cl)cc1` gave 12-LOX inh -14%.
Screening COc1cccc(NC(=S)/C(=C(\[O-])c2ccc([N+](=O)[O-])cc2)[n+]2ccccc2)c1 returned 12-LOX inh 10%, HP1b chromo inh -9%, G9a inh 45µM*, JMJD2A Tudor -18%[11.4 µM], Sfp inh inconclusive and BAZ2B block 50µM*.
Screening Cc1cc(C(=O)NCCCN2CCCCCC2=O)c2ccc(F)cc2n1 returned 12-LOX inh 18%.
`COc1cccc(OC)c1C(=O)Nc1sc2c(c1C#N)CCC2` gave 12-LOX inh 2%, HP1b chromo inh 28%, JMJD2A Tudor -21%, Sfp inh 40µM* and BAZ2B block 55%.
CCOC(=O)Cc1[nH]nc2c1C(c1ccsc1)C(C#N)=C(N)O2 (stereo not drawn) was read as 12-LOX inh -1%, HP1b chromo inh 44%, G9a inh 5%, JMJD2A Tudor -10%, Sfp inh 15% and BAZ2B block -4%.
`Cn1cc(CC(=O)N2CCCc3ncc(C(=O)Nc4cccnc4)cc32)c2ccccc21` gave 12-LOX inh 4%[176 µM].
For CC[N+](CC)(CC#Cc1ccccc1)CC(=O)C(C)(C)C the results were 12-LOX inh -16%.
For O=C(Oc1ccc(/C=N/Nc2ccccc2)cc1)c1ccccc1 the results were 12-LOX inh inconclusive, HP1b chromo inh 16%, G9a inh -5%[0.0925 µM], JMJD2A Tudor 2%[57.1 µM], Sfp inh -14% and BAZ2B block -11%.
Screening Cc1ccc2cc(C(c3nnnn3C3CCCC3)N(Cc3cccnc3)Cc3ccco3)c(=O)[nH]c2c1 (stereo not drawn) returned 12-LOX inh -12%, HP1b chromo inh 17%, G9a inh 20µM*, JMJD2A Tudor inconclusive, Sfp inh 10µM* and BAZ2B block -37%.
Screening CC(=O)NC(=S)Nc1ccc(NC(=S)NC(=O)/C=C/c2ccco2)cc1 returned 12-LOX inh 9%, HP1b chromo inh 11%, G9a inh 40µM*, JMJD2A Tudor inconclusive, Sfp inh -23% and BAZ2B block inconclusive.
For CCOC(=O)c1c(NC(=O)COc2cccc(C)c2C)sc2c1CCCCC2 the results were 12-LOX inh -18%, HP1b chromo inh -11%, G9a inh 11µM*, JMJD2A Tudor -11% and BAZ2B block 2%.
Cc1ccc(Nc2nc(C(=O)N3CCC(C(=O)NCc4ccccc4)CC3)cs2)cc1 was read as 12-LOX inh -15%, HP1b chromo inh 2%, G9a inh 1%, JMJD2A Tudor -15%, Sfp inh 14% and BAZ2B block -2%.
`CCCCN1C(=O)/C(=C(/C#N)C(=O)N2CCCC2)c2ccccc21` gave 12-LOX inh 8%, HP1b chromo inh 1%, G9a inh -14%[12.7 µM], JMJD2A Tudor -27%, Sfp inh -8% and BAZ2B block -37%.
For O=C1C(Nc2ccc(O)cc2)=C/C(=N/S(=O)(=O)c2cccs2)c2ccccc21 the results were 12-LOX inh inconclusive, HP1b chromo inh inconclusive, G9a inh 11µM*, JMJD2A Tudor 20µM*, Sfp inh -4% and BAZ2B block 7.9µM*.
`CCC1CCCCN1C(=O)NC(=O)c1ccccc1` (stereo not drawn) gave 12-LOX inh 472%, HP1b chromo inh 38%, G9a inh 35%, JMJD2A Tudor -3%, Sfp inh 20% and BAZ2B block -18%.
`CCC(C)[C@H]1CNCCN1CCc1cccc2ccccc12` (stereo partly drawn) gave 12-LOX inh -1%, HP1b chromo inh 0%, G9a inh 18%[2.33 µM], JMJD2A Tudor 56µM* and BAZ2B block inconclusive.
Screening CN(Cc1cccs1)C(=O)c1ccc2ccccc2c1 returned 12-LOX inh -21%.
COc1ccc(C(=O)N2CCCN(c3cc(-c4ccccc4)[nH]n3)CC2)c(C)c1 was read as 12-LOX inh 6%.
For CC(=O)Nc1sc(N/N=C/c2ccccc2F)nc1-c1ccc(C)cc1 the results were 12-LOX inh inconclusive, HP1b chromo inh -12%, G9a inh 14µM*, JMJD2A Tudor inconclusive, Sfp inh -21% and BAZ2B block -39%.
`Cc1cc(N2CCN(c3ccccc3)CC2)n2cc(-c3ccccc3)nc2n1` gave 12-LOX inh 8%, HP1b chromo inh -35%, G9a inh -11%[12.7 µM], JMJD2A Tudor inconclusive, Sfp inh inconclusive and BAZ2B block 45µM*.
